Assay [1] concerns the target human Phosphodiesterase 4A1 (PDE4A1), PDE4A (gene 5141) (UniProt P27815). Put plainly: NVS_ENZ_hPDE4A1: NovaScreen (NVS) Enzymatic Assay for human Phosphodiesterase 4A1 (PDE4A1) (AID 2283191). The procedure, abridged: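 Fluorescent substrate turnover by recombinant PDE4A1 read after 1 h by mobility-shift separation. Primary duplicate screen at 25 uM; hits retested in concentration series with a 50 uM maximum, relative to DMSO.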

In assay [2] the target is human Phosphodiesterase 5 (PDE5), PDE5A (gene 8654) (UniProt O76074). Put plainly: NVS_ENZ_hPDE5: NovaScreen (NVS) Enzymatic Assay for human Phosphodiesterase 5 (PDE5) (AID 2283194). The procedure, abridged:
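Screening began in duplicate at 25 uM, with actives taken into concentration-response. Enzyme activity of recombinant PDE5 toward its substrate was measured at 1 h by fluorescence mobility-shift detection, relative to DMSO controls.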

For assay [3], the target named is human Phosphodiesterase 10 (PDE10), PDE10A (gene 10846) (UniProt Q9Y233). The experiment in a line: NVS_ENZ_hPDE10: NovaScreen (NVS) Enzymatic Assay for human Phosphodiesterase 10 (PDE10) (AID 2283195). The method, boiled down:
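Biochemical single-readout PDE10A assay, cell-free, extracted protein. Compounds first screened at 25 uM in duplicate, hits then titrated to 50 uM max. Activity measured after 1 h; loss-of-signal fitted against DMSO negative control.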

Assay [4] concerns the target human Phosphoinositide 3-kinase alpha (PI3Ka), PIK3CA (gene 5290) (UniProt P42336). Put plainly: NVS_ENZ_hPI3Ka: NovaScreen (NVS) Enzymatic Assay for human Phosphoinositide 3-kinase alpha (PI3Ka) (AID 2283196). The procedure, abridged: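 Duplicate single-point screen (25 uM), then singleton dose-response (max 50 uM) for compounds meeting the threshold. Cell-free kinase reaction, 1 h; fluorescent mobility-shift readout.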

Another assay deals with PPP2CA (gene 5515) (UniProt P67775). Put plainly: NVS_ENZ_hPPP2CA: NovaScreen (NVS) Enzymatic Assay for human Protein Phosphatase 2 Aatalytic subunit Alpha (PPP2CA) (AID 2283199). The method, boiled down:
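Cell-free phosphatase activity: fluorescent substrate turnover by recombinant human enzyme, resolved by mobility shift at 1.33 h. Compounds passing the 25 uM duplicate primary screen were rerun in singleton series with a 50 uM top concentration.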

Assay [5] concerns the target Serine/threonine-protein phosphatase PP1-alpha catalytic subunit (Homo sapiens) (UniProt P62136). The experiment in a line: NVS_ENZ_hPPP1CA: NovaScreen (NVS) Enzymatic Assay for human Protein Phosphatase 1 Aatalytic subunit Alpha (PPP1CA) (AID 2283200). The procedure, abridged:
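Chemicals were first screened in duplicate at 25 uM, and those passing threshold (e.g. 30% inhibition) were run as concentration series to 50 uM. Cell-free recombinant protein, 1.33 h read, fluorescent substrate/product mobility-shift detection, normalised to DMSO.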

In assay [6] the target is human Protein Tyrosine Phosphatase Non-receptor Type 1 (PTPN1), PTPN1 (gene 5770) (UniProt P18031). Put plainly: NVS_ENZ_hPTPN1: NovaScreen (NVS) Enzymatic Assay for human Protein Tyrosine Phosphatase Non-receptor Type 1 (PTPN1) (AID 2283201). The method, boiled down:
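Chemicals were first tested in duplicate at 25 uM, and those passing threshold went on to singleton concentration series topping at 50 uM. Recombinant enzyme, specific substrate, product separated by mobility shift, fluorescence read at 1.33 h; activity loss relative to DMSO.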

The target in assay [7] is Tyrosine-protein phosphatase non-receptor type 11 (Homo sapiens) (UniProt Q06124). Put plainly: NVS_ENZ_hPTPN11: NovaScreen (NVS) Enzymatic Assay for human Protein Tyrosine Phosphatase Non-receptor Type 11 (PTPN11) (AID 2283202). The method, boiled down:
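Compounds first tested in duplicate at 25 uM; those reaching ~30% inhibition rerun in singleton concentration-response, top 50 uM. Phosphatase activity measured after 0.5 h by fluorescence with mobility-shift separation, relative to DMSO.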

Assay [8] deals with human Phosphatase and Tensin Homolog (PTEN), PTEN (gene 5728) (UniProt P60484). The experiment in a line: NVS_ENZ_hPTEN: NovaScreen (NVS) Enzymatic Assay for human Phosphatase and Tensin Homolog (PTEN) (AID 2283203). The procedure, abridged: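 Loss of fluorescent product signal after mobility-shift separation reports PTEN activity, recombinant human enzyme, 1 h after compound addition. Single 25 uM duplicate screen, then concentration-response on actives; DMSO baseline.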

Assay [9] has as its target Tyrosine-protein phosphatase non-receptor type 12 (Homo sapiens) (UniProt Q05209). The experiment in a line: NVS_ENZ_hPTPN12: NovaScreen (NVS) Enzymatic Assay for human Protein Tyrosine Phosphatase Non-receptor Type 12 (PTPN12) (AID 2283204). The procedure, abridged: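 Single-concentration duplicates (25 uM) preceded singleton concentration-response up to 50 uM for chemicals passing threshold. Cell-free recombinant PTPN12 activity was read 1.33 h after dosing via fluorescence after mobility-shift separation; loss of signal versus DMSO.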

Assay [10] concerns the target Tyrosine-protein phosphatase non-receptor type 13 (Homo sapiens) (UniProt Q12923). The experiment in a line: NVS_ENZ_hPTPN13: NovaScreen (NVS) Enzymatic Assay for human Protein Tyrosine Phosphatase Non-receptor Type 13 (PTPN13) (AID 2283205). The method, boiled down: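 Screened first at a single 25 uM in duplicate; compounds passing the threshold (e.g. 30% inhibition) were rerun in concentration series, top 50 uM. Recombinant enzyme, fluorescent substrate, mobility-shift separation, 0.5 h read. Data fitted as inhibition relative to DMSO.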

Assay [11] deals with human Protein Tyrosine Phosphatase Non-receptor Type 2 (PTPN2), PTPN2 (gene 5771) (UniProt P17706). The experiment in a line: NVS_ENZ_hPTPN2: NovaScreen (NVS) Enzymatic Assay for human Protein Tyrosine Phosphatase Non-receptor Type 2 (PTPN2) (AID 2283207). The procedure, abridged: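 Activity measured as fluorescence after mobility-shift separation of substrate and product, 1 h after compound. Duplicate single-point 25 uM primary testing, concentration series for actives; inhibition scored as signal loss relative to DMSO baseline.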

Assay [12] deals with human Protein Tyrosine Phosphatase Non-receptor Type 4 (PTPN4), PTPN4 (gene 5775) (UniProt P29074). The experiment in a line: NVS_ENZ_hPTPN4: NovaScreen (NVS) Enzymatic Assay for human Protein Tyrosine Phosphatase Non-receptor Type 4 (PTPN4) (AID 2283208). The method, boiled down: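 Screened in duplicate at 25 uM, with hits then titrated to a top concentration of 50 uM. Recombinant Sf9-derived PTPN4 turnover was read by fluorescence with electrophoretic separation, 1.33 h after compound addition. DMSO served as baseline.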

Assay [13] deals with human Protein Tyrosine Phosphatase Non-receptor Type 9 (PTPN9), PTPN9 (gene 5780) (UniProt P43378). Put plainly: NVS_ENZ_hPTPN9: NovaScreen (NVS) Enzymatic Assay for human Protein Tyrosine Phosphatase Non-receptor Type 9 (PTPN9) (AID 2283209). The procedure, abridged:
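Sf9-expressed enzyme in a cell-free assay, fluorescence read 1.33 h after dosing with mobility-shift separation of substrate and product. Tested at 25 uM in duplicate, then up to 50 uM; signal loss versus DMSO.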

The target in assay [14] is human Protein Tyrosine Phosphatase Non-receptor Type 6 (PTPN6), PTPN6 (gene 5777) (UniProt P29350). Put plainly: NVS_ENZ_hPTPN6: NovaScreen (NVS) Enzymatic Assay for human Protein Tyrosine Phosphatase Non-receptor Type 6 (PTPN6) (AID 2283210). The method, boiled down: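 Recombinant human PTPN6 from SF9 cells, enzyme activity followed by fluorescence after mobility-shift separation of substrate and product at 1.33 h. Chemicals first tested at a single 25 uM in duplicate, then confirmed across concentration series; loss of signal relative to DMSO.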

Assay [15] concerns the target human Protein Tyrosine Phosphatase Receptor Type B (PTPRB), PTPRB (gene 5787) (UniProt P23467). Put plainly: NVS_ENZ_hPTPRB: NovaScreen (NVS) Enzymatic Assay for human Protein Tyrosine Phosphatase Receptor Type B (PTPRB) (AID 2283211). The method, boiled down: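 Recombinant human PTPRB with a fluorescent substrate, product separated by electrophoretic mobility shift; read 1 h after dosing. Primary screen in duplicate at 25 uM; actives then retested in concentration series; loss of signal versus DMSO.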

Assay [16] concerns the target human Protein Tyrosine Phosphatase Receptor Type C (PTPRC), PTPRC (gene 5788) (UniProt P08575). Put plainly: NVS_ENZ_hPTPRC: NovaScreen (NVS) Enzymatic Assay for human Protein Tyrosine Phosphatase Receptor Type C (PTPRC) (AID 2283212). The procedure, abridged: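 Absorbance-based phosphatase activity of human PTPRC protein extracted from yeast was measured 1 h post-dosing. Compounds first tested at 25 uM in duplicate, then those passing threshold in singleton concentration series to 50 uM.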

The target in assay [17] is human Rho Associated Coiled-coil Containing Protein Kinase 1 (ROCK1), ROCK1 (gene 6093) (UniProt Q13464). Put plainly: NVS_ENZ_hROCK1: NovaScreen (NVS) Enzymatic Assay for human Rho Associated Coiled-coil Containing Protein Kinase 1 (ROCK1) (AID 2283214). The procedure, abridged:
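Compounds first run in duplicate at 25 uM against recombinant human ROCK1, then followed in concentration series. Kinase activity was read 1 h post-dosing by fluorescence with mobility-shift separation, as signal loss relative to DMSO.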

In assay [18] the target is cAMP-dependent protein kinase catalytic subunit alpha (Homo sapiens) (UniProt P17612). Put plainly: NVS_ENZ_hPKA: NovaScreen (NVS) Enzymatic Assay for human Protein Kinase A (PKA) (AID 2283192). The procedure, abridged: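 Cell-free kinase activity read by fluorescence after mobility-shift separation of substrate and product, 1 h post-dosing. Single-concentration duplicate screen (25 uM) preceded singleton concentration series (top 50 uM); loss of signal versus DMSO.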

In assay [19] the target is human Protein Tyrosine Phosphatase Receptor Type F (PTPRF), PTPRF (gene 5792) (UniProt P10586). Put plainly: NVS_ENZ_hPTPRF: NovaScreen (NVS) Enzymatic Assay for human Protein Tyrosine Phosphatase Receptor Type F (PTPRF) (AID 2283213). The procedure, abridged: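 Cell-free fluorescence enzyme assay with recombinant protein and substrate; product separated by electrophoretic mobility shift. Read 1 h after dosing, single 25 uM duplicate screen, then concentration-response up to 50 uM; loss of signal vs DMSO.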

Where “and” joins values, the source holds several entries; their conditions need not be identical. Equal entries are not always repeated. Records with an inconclusive call do not appear. Some compounds were tested as several samples or in several runs, with calls that do not always agree. Calls of active or inactive are those of the source. How the source made its calls: active means hit-call score of the fitted dose curve at least 0.9, where 1 is the maximum; inconclusive means response in the unintended direction; inactive means score below 0.9.

As usually defined, the AC50 is the midpoint of the concentration-response curve, whichever way the signal moves.

Sequence of human Protein Tyrosine Phosphatase Non-receptor Type 4 (PTPN4), PTPN4 (gene 5775) (P29074 whole entry, looked up): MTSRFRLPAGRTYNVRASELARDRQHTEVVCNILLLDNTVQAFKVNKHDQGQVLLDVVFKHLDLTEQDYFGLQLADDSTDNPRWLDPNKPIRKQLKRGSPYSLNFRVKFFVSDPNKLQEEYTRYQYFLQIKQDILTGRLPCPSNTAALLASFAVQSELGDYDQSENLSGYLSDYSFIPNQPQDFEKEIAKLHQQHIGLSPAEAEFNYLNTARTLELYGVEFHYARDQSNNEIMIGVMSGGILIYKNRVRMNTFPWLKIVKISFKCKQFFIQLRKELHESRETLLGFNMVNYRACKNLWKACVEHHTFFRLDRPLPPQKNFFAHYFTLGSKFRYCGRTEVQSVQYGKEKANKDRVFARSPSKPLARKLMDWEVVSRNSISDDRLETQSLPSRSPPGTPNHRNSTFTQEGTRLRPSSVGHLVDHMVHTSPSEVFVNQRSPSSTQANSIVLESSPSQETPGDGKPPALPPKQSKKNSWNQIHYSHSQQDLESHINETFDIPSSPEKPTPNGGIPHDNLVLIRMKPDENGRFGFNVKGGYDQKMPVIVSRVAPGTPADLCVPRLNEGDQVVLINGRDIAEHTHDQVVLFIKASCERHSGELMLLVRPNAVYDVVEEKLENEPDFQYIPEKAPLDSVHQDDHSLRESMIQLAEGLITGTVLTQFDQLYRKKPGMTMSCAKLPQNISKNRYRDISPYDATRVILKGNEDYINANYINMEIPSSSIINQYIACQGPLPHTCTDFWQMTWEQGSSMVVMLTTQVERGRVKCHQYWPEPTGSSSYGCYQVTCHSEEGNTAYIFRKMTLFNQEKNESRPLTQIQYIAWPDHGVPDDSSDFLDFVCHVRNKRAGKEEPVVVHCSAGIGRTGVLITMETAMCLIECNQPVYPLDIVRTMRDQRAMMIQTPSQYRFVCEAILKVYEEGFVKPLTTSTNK
Sequence of human Protein Tyrosine Phosphatase Non-receptor Type 2 (PTPN2), PTPN2 (gene 5771) (P17706 whole entry, looked up): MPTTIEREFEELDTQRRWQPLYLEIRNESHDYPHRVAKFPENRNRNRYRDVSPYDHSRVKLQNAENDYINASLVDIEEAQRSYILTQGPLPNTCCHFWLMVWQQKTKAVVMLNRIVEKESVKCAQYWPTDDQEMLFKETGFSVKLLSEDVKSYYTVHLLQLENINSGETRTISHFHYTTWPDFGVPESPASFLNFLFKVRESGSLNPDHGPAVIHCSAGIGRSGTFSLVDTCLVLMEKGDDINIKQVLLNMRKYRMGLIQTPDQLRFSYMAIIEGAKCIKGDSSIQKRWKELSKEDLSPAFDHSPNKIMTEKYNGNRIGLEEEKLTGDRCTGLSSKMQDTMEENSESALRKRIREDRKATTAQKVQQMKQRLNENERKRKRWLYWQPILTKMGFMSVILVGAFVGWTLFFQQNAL
Sequence of Tyrosine-protein phosphatase non-receptor type 11 (Homo sapiens) (Q06124 whole entry, looked up): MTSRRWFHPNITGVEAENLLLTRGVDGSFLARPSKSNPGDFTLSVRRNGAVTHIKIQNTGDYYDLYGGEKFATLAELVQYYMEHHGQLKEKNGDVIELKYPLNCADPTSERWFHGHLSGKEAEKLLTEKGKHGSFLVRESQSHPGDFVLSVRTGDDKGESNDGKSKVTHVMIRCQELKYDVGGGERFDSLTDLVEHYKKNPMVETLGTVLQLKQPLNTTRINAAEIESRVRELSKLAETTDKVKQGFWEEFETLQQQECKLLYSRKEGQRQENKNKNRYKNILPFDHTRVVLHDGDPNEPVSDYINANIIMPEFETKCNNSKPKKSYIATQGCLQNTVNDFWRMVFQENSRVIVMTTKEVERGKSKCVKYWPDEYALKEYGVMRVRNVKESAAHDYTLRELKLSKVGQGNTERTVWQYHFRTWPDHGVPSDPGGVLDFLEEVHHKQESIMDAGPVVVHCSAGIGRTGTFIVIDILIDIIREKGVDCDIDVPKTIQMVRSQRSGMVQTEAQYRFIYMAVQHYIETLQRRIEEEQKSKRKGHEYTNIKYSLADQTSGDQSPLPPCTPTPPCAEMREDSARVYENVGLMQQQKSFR
Sequence of human Phosphatase and Tensin Homolog (PTEN), PTEN (gene 5728) (P60484 whole entry, looked up): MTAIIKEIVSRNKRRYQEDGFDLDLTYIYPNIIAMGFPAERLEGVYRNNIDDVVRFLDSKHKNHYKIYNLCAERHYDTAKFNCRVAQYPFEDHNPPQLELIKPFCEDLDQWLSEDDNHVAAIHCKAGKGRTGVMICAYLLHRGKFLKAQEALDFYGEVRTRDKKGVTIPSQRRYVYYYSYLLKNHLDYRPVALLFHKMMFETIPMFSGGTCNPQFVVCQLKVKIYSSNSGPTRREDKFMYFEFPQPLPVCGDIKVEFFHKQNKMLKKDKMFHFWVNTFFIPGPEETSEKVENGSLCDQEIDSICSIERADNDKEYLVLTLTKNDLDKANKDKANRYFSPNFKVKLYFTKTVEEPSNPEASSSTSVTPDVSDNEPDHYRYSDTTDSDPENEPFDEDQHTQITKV
Sequence of human Protein Tyrosine Phosphatase Receptor Type B (PTPRB), PTPRB (gene 5787) (P23467 whole entry, looked up): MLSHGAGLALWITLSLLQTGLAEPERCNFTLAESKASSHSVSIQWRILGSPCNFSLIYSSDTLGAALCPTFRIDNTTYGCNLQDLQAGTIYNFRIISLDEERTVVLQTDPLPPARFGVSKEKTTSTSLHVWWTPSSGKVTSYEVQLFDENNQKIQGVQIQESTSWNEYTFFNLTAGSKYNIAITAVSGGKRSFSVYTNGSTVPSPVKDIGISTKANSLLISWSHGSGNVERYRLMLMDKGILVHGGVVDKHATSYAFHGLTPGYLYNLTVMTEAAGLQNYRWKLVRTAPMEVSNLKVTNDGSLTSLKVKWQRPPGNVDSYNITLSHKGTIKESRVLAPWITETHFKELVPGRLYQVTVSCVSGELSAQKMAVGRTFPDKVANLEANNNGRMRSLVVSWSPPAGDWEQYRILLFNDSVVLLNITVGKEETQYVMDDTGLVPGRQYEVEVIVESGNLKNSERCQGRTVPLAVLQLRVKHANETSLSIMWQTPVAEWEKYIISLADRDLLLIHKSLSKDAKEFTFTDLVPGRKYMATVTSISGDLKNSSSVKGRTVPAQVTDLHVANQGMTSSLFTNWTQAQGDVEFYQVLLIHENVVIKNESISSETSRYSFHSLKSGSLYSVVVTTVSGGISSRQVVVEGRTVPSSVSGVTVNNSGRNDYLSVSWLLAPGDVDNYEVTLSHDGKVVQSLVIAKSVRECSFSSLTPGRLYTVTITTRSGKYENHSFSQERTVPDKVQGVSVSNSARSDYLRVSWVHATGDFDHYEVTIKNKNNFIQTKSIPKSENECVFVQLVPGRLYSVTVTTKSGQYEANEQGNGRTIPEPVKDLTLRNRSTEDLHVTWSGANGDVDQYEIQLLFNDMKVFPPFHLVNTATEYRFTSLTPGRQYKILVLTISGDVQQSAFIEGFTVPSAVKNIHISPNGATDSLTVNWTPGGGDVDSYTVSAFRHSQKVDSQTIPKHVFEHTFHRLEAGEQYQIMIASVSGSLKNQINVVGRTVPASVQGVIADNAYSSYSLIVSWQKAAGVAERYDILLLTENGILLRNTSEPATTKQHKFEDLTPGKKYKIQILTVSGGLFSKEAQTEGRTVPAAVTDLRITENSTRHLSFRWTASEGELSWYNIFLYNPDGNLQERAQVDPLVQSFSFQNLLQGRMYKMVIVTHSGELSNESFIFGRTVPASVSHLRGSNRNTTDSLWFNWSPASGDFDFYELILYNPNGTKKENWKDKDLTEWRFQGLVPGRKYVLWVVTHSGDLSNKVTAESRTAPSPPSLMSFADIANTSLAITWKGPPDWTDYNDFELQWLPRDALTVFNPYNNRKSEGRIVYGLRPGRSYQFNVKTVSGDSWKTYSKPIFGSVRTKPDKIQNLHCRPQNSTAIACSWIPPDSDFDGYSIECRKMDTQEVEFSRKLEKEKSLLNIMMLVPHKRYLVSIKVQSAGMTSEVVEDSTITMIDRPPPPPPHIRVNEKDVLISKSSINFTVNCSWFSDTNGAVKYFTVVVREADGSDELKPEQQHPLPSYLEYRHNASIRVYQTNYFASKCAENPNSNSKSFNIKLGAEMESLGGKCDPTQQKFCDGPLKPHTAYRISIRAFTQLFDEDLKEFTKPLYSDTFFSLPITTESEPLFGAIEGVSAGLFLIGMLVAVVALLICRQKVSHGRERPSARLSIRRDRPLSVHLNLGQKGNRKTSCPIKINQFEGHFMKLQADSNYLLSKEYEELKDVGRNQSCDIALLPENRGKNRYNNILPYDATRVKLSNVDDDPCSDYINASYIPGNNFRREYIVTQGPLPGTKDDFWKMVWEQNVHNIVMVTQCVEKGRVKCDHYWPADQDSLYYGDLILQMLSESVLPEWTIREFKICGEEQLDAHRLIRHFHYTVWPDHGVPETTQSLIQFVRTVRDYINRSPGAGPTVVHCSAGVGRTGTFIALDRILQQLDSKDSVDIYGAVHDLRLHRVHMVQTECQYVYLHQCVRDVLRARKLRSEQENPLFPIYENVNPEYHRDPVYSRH
Sequence of human Protein Tyrosine Phosphatase Non-receptor Type 1 (PTPN1), PTPN1 (gene 5770) (P18031 whole entry, looked up): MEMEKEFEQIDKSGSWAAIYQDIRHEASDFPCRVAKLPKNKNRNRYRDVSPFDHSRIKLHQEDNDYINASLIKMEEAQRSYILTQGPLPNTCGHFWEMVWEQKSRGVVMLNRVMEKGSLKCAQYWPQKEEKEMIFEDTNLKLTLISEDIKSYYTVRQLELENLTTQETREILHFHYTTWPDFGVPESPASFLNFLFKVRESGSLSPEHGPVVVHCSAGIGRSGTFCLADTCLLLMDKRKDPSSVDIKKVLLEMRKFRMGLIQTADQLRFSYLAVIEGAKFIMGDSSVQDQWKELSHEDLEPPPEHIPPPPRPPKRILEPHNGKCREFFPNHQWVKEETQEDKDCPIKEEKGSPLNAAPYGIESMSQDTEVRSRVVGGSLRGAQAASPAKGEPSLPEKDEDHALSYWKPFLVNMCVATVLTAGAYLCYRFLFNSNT
Sequence of PPP2CA (gene 5515) (P67775 whole entry, looked up): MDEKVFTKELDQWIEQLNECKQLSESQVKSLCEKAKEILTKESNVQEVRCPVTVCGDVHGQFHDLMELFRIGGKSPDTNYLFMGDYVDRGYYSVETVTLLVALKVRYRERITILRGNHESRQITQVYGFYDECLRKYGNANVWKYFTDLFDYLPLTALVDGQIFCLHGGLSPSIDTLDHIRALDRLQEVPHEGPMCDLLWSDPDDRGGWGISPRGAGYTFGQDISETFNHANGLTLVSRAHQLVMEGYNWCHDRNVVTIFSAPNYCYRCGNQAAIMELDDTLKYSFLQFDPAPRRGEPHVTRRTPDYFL

`C[Si](Cn1cncn1)(c1ccc(F)cc1)c1ccc(F)cc1`: the concentration at half-maximal activity (AC50) in [1] is 7.33 µM (active). Also, the result in assay [2] was inactive.

For `CN(C)[C@@H]1C(=O)C(C(N)=O)=C(O)[C@@]2(O)C(=O)C3=C(O)c4c(O)cccc4[C@@](C)(O)[C@H]3[C@H](O)[C@@H]12`, the AC50 was 23.1 µM (active) in [1]; 6.97 µM (active) in assay [2]; 4.72 µM (active) and 4.22 µM (active) and 15.1 µM (active) in [4]; 23.1 µM (active) with PPP2CA (gene 5515); 17.4 µM (active) in [5]; 23.1 µM (active) in assay [6]. The AC50 in assay [7] is 10.9 µM (active) and 2.67 µM (active); in assay [8] it was 2.52 µM (active) and 1.53 µM (active) and 2.46 µM (active); in assay [9], 3.91 µM (active) and 18.2 µM (active) and 1.8 µM (active); in assay [10] it was 2.9 µM (active); in assay [11] it was 20.1 µM (active); in assay [12] it was 12.1 µM (active). In addition, the concentration at half-maximal activity (AC50) in [13] was 2.57 µM (active); in assay [14], 41.4 µM (active); in [15], 29.7 µM (active) and 10.1 µM (active); in [16], 11.4 µM (active). For the same compound, the outcome in assay [3], in assay [4], in assay [15] and in assay [17] was inactive.

As for `S=C1NCCN1`, the compound was classed as inactive in [18], in assay [6], in assay [7], in [11], in [14] and in [15]. Further, the compound was called inactive in assay [19].

Turning to `C=C(C)[C@H]1Cc2c(ccc3c2O[C@@H]2COc4cc(OC)c(OC)cc4[C@@H]2C3=O)O1`, in assay [7], the outcome was inactive.

As for `C#CC(C)(C)NC(=O)c1cc(Cl)cc(Cl)c1`, the outcome in assay [8] and in assay [11] was inactive.

Consider `CCOP(=S)(OCC)OC(Cl)C(Cl)(Cl)Cl` (stereo not given), for which the call in [6] and in [12] was inactive. Also, the AC50 in [13] was 12.7 µM (active).

Consider `CCCOc1nn(C(=O)NS(=O)(=O)c2ccccc2C(=O)OC)c(=O)n1C`, for which the call in assay [12] was inactive.

For the compound `CCNc1nc(Cl)nc(NC(C)(C)C#N)n1`, the AC50 was 0.39 µM (active) in [1] and 13.6 µM (active) in [2].

Regarding `CC1(C(=O)Nc2ccc(O)c(Cl)c2Cl)CCCCC1`, the outcome in [4] and in assay [17] was inactive.

(Values after PubChem BioAssay (EPA / NIEHS).)
